Only some compounds are listed: those with a hit (about 19% of all), similar ones and a draw of the others.
Pf growth 48h – Primary qHTS for delayed death inhibitors of the malarial parasite plastid, 48 hour incubation; Potency, µM (titrated, usually from 28.7 µM), hits mostly inhibitors; 310,000 compounds, 5.9% hits; AID 504832, 2011; P. falciparum luciferase growth in erythrocytes, 48 h
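Luciferase-expressing P. falciparum in infected erythrocytes (2% hematocrit, 0.1% parasitemia final) in RPMI 1640/0.5% Albumax were exposed to compound for 48 hours at 37 C, 5% CO2; growth read as luminescence.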
Lassa entry inh – qHTS for Inhibitors of binding or entry into cells for Lassa Virus. Potency, µM (series often up to 37.9 µM), actives largely listed as inhibitors. Lassa virus pseudotype entry inhibition, cell reporter. AID 540256, 2011. 300,000 compounds, 1.2% hits; calls by dose curve; tested in HEK293 cells; note: nearly all actives have a fitted effect of over 50% in size
CHX counter – Cycloheximide Counterscreen for Small Molecule Inhibitors of Shiga Toxin; cell reporter, cycloheximide protein synthesis inhibition counterscreen; max response, %; 300,000 compounds, 12% hits; AID 2314, 2010; in the data active = max response mostly above about 13%, no sharp cut-off; inactive = mostly below about 14%; note: read at 38.3 µM for the half of the compounds with a filed dose
Shiga inhibitor – A qHTS for Small Molecule Inhibitors of Shiga Toxin. Vero cells, Shiga toxin protein synthesis inhibition reporter. inhibition, % at 38.7 µM. 290,000 compounds, 9.2% hits. AID 2315, 2010; in the data active = inhibition mostly above about 28%, no sharp cut-off; inactive = mostly below about 43%
Pf growth 96h – Primary qHTS for delayed death inhibitors of the malarial parasite plastid, 96 hour incubation; 320,000 compounds, 6.9% hits; Potency, µM (titrated, usually from 28.7 µM), actives largely listed as inhibitors; AID 504834, 2011; P. falciparum luciferase reporter growth, 96 h
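P. falciparum expressing integrated firefly luciferase, in erythrocytes at 2% hematocrit, 0.05% parasitemia, incubated with compounds 96 h at 37 C, 5% CO2. Growth inhibition read as loss of luminescence; two-generation exposure targets delayed-death apicoplast inhibitors.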
Marburg entry inh – qHTS for inhibitors of binding or entry into cells for Marburg Virus. Marburg virus pseudotyped entry inhibition, cell reporter. AID 540276, 2011. 300,000 compounds, 1.8% hits. Potency, µM (top dose mostly 37.8 µM), usual class: inhibitors; calls by dose curve; tested in HEK293 cells
Hits are given with their value; i = inactive; ? = inconclusive; nt = not tested or not shown; [ ] = another dose, or the depositor's remark. Unless noted, calls come from the whole dose curve; as a rule, active = well fitted inhibition curve with a large enough effect; inconclusive = small, poorly fitted or top-dose-only effect, or another doubt; inactive = no such curve, though single readings can be large or run the other way.

SMILES	Pf growth 48h	Lassa entry inh	CHX counter	Shiga inhibitor	Pf growth 96h	Marburg entry inh
O=c1c(Cc2ccc(F)cc2)c(O)ccn1CC1CCCO1 (centres undefined)	i	i	i	i	i	i
COc1ccccc1N(CC(=O)Nc1cc(C)on1)S(=O)(=O)c1ccc(Cl)cc1	?	?	i	i	nt	?
O=C(CC1CS(=O)(=O)CC1CC(=O)Nc1ccc2c(c1)OCCO2)Nc1ccc2c(c1)OCCO2 (centres undefined)	i	nt	51	107	i	nt
Cc1ccc(S(=O)(=O)Oc2ccc(/C=C3/N=C(c4ccccc4)OC3=O)cc2)cc1	i	i	i	i	i	i
CC(=O)Nc1cc(-c2ccc(Cl)cc2)[nH]n1	i	nt	44	i	i	nt
COc1cccc2[nH]c3c(N4CCc5ccccc5C4)ncnc3c12	?	?	i	i	?	i
CCOC(=O)N/N=C\c1ccc([N+](=O)[O-])o1	?	i	i	i	8.3µM	i
COc1ccc(C2C(C#N)=C(N)N(N(C)C)C3=C2C(=O)CCC3)cc1 (centres undefined)	i	nt	i	i	2.3µM	nt
COCCN(C(=O)COC(=O)/C=C/c1nc2ccccc2s1)c1c(N)n(Cc2ccccc2)c(=O)[nH]c1=O	i	i	nt	nt	i	?
COc1cc(N)c(Cl)cc1C(=O)OCC(=O)NCC1CCCCC1	nt	i	nt	nt	nt	?
O=C(c1cccc(S(=O)(=O)N2CCCCC2)c1)N1CCN(S(=O)(=O)c2ccc(F)cc2)CC1	nt	i	i	i	9.3µM	i
COc1ccc(C(CC(=O)c2ccc(C)cc2)Nc2ccc([N+](=O)[O-])cc2)cc1 (centres undefined)	i	?	28	i	?	?
O=C(Nc1cccc(Cl)c1)c1nc[nH]c1C(=O)N1CCc2ccccc2C1	i	nt	nt	nt	?	nt
COc1ccc(OC)c(C2=Nn3c(nnc3-c3ccco3)SC2)c1	nt	i	i	i	i	i
COc1cccc(/C=C/C(=O)Oc2ccc(C(=O)c3ccc(F)cc3)cc2)c1	i	i	i	i	i	i
Cc1ccc(S(=O)(=O)Nc2csc(C)c2C(=O)O)cc1	i	i	i	i	i	i
CC(C)CNS(=O)(=O)c1ccc(CCC(=O)N2CCN(c3ccc(F)cc3)CC2)cc1	?	nt	i	i	?	nt
CCCC(=O)Nc1cc(=O)n(C)c(=O)n1C	nt	nt	i	i	i	nt
Cc1nc2ccc(NC(=S)N3CCN(c4ccccn4)CC3)cc2nc1C	i	i	i	i	?	?
Cc1ccsc1C(=O)NNC(=O)C1C2C=CC(C2)C1C(=O)O (centres undefined)	i	?	121	96	i	?
Cc1ccc(C(=O)N(CCN(C)C)CC2CCCN(Cc3ccccc3F)C2)cc1C (centres undefined)	?	?	i	nt	i	?
COc1ccccc1Nc1nnc(SCC(=O)NC(=O)Nc2ccc3c(c2)OCCO3)s1	i	?	i	i	i	i
O=C(CSc1nnc2c3c4c(sc3ncn12)CCCC4)NCc1ccco1	i	?	i	i	i	i
COc1ccccc1C(=O)Nc1ccc2nc(SCC(=O)N3CCCC3)sc2c1	nt	i	nt	nt	nt	i
CN(CCOc1ccc(Br)cc1)C(=O)CNC(=O)c1ccc2ccccc2c1	i	i	i	i	i	?
SMILES	Pf growth 48h	Lassa entry inh	CHX counter	Shiga inhibitor	Pf growth 96h	Marburg entry inh
CCC(=O)Nc1c(-c2ccc(C)cc2)nc2ccc(C)cn12	?	i	i	i	12µM	i
O=S(=O)(Nc1ncccn1)c1ccc(NC(=S)NCc2ccco2)cc1	i	i	i	i	i	i
CC1CCN(c2ncccc2C(=O)O)CC1	i	i	i	i	?	i
Cc1ccc(C2=NN=C(NC(=O)CSc3nncn3C)SC2)cc1	?	i	i	i	i[5.75 µM]	i
COc1ccc(C2CC(c3cccs3)=NN2C(=S)Nc2ccccc2)cc1OC (centres undefined)	6.6µM	i	i	i	9.3µM	i
COc1cc(SC)ccc1C(=O)Nc1ccc2c(c1)OCO2	i	?	37	71	i	?
COc1ccc(O[C@H]2C=C[C@@H](c3ccccc3)O[C@@H]2CO/N=C(\C)CCC(=O)OC[C@H]2O[C@H](c3ccccc3)C=C[C@@H]2Oc2ccc(OC)cc2)cc1	2.6µM	?	i	i	2.3µM	i
CCC(C)N(NC(C)=O)c1nc(Cl)nc(NC(C)C)n1 (centres undefined)	2.1µM	i	i	i	?	i
O=C(c1ccc(Cl)cc1)c1ccc(OCC(=O)N2CCOCC2)cc1	i	i	i	i	i	?
CCC(C)Sc1ccc([C@H]2N[C@@](C)(C(=O)OC)[C@H]3C(=O)N(CC)C(=O)[C@@H]23)cc1 (some centres undefined)	?	nt	nt	nt	i	nt
Cc1ccc(/C=N/NC(=O)c2cccc3ccccc23)o1	i	?	i	i	i	i
Cc1ccc(-c2nc3[nH]c(=O)cc(NC(=O)c4cccs4)n3n2)cc1	?	nt	i	i	?	nt
CN(CC(=O)Nc1ccc(Cl)cc1)C(=O)Cc1c(F)cccc1Cl	i	nt	i	i	12µM	nt
C/C(CC(=O)Nc1ccc(Cl)cc1C(F)(F)F)=N\NC(N)=S	i	i	i	i	i	i
COc1cccc(CN2CCN(C3CCN(c4ccccc4F)CC3)CC2CCO)c1 (centres undefined)	i	i	i	i	?	i
Cc1nn(-c2ccccc2)c(C)c1/C=N/NC(=O)CSc1nnc(SCc2cccc3ccccc23)s1	i	?	i	i	10µM	?
COc1ccc(/C=C2\CC/C(=C\c3ccc(OC)cc3OC)C2=O)c(OC)c1	?	nt	25.9	60.2	?	nt
CN1CCN(c2nccc3c2ncn3C)CC1	i	i	i	i	i	i
CCCN1CCN(c2ccc([N+](=O)[O-])cc2C#N)CC1	i	i	i	i	i	?
Cc1nc(N)c(CC(Br)CBr)c(Cl)n1 (centres undefined)	0.0738µM	nt	i	i	?	nt
O=C(COCc1cc(-c2ccc3c(c2)OCO3)on1)NCc1ccccc1Cl	nt	i	nt	nt	nt	nt
N#C/C(=C\c1ccc(Cl)cc1)C(=O)Nc1cccnc1	i	?	i	i	i	i
COc1ccc(-c2nc(NC(=O)CSCCO)sc2C)cc1	i	i	i	70	?	i
CCCCC(CC)CNC(=O)C(Cc1ccccc1)NS(=O)(=O)c1ccc2c(c1)CCC(=O)N2 (centres undefined)	?	nt	i	i	11.7µM	i
C=CCNc1oc(/C=C/c2ccccc2)nc1C#N	i	?	37	74	i	?
SMILES	Pf growth 48h	Lassa entry inh	CHX counter	Shiga inhibitor	Pf growth 96h	Marburg entry inh
COc1ccc(NC(=O)Nc2nnc(C(C)(C)C)s2)cc1	i	nt	23	49	i	nt
CCCCC(=O)N/N=C(C)/C=C/c1ccccc1F	i	nt	29	63	i	nt
CC(C)(C)OC(=O)NC(CCNC=C1C(=O)OC(C)(C)OC1=O)C(=O)O (centres undefined)	i	?	i	i	8.28µM	i
COc1ccccc1N(C)S(=O)(=O)c1ccc(C)c(C(=O)NCc2ccccn2)c1	10µM	nt	nt	nt	?	nt
CCCCOC(=O)Nc1nc2ccc(OC)cc2s1	i	i	38	53	i	i
Cc1ccccc1CNC(=O)CCC(=O)N1CC2CCCN2c2ccccc21 (centres undefined)	nt	i	nt	nt	nt	nt
CC(C)OCCCN1CC(=O)N2C(c3ccccc3)c3[nH]c4ccccc4c3C[C@H]2C1=O (some centres undefined)	9.3µM	i	21	56	?	i

High-throughput results (PubChem)
